The text below walks through data of PubChem BioAssay (Tox21).

Several values for one entry are separate records, joined by “and”; a condition that tells them apart may be missing. Identical values can stand only once. Results filed as inconclusive are left out. Activity calls are given as the source filed them. Unless noted, calls come from the whole dose curve; as a rule, active = well fitted curve in the direction sought with a large enough effect in the repeat runs; inconclusive = weak or mixed curves; inactive = no such curve, though single readings can be large; an effect the other way counts as inactive or inconclusive.

Assay [1] can be described thus: qHTS assay to identify aromatase inhibitors - cell viability counter screen (AID 743084).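 Note: cells stimulated with testosterone during compound exposure; nearly all actives have a fitted effect of over 55% in size.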 Note: potency is the fitted concentration of half-maximal effect. In general terms: qHTS replaces the single test concentration by a dilution series.
In assay [2] the target is Aryl hydrocarbon receptor (Homo sapiens) (UniProt P35869). Nature of the assay: qHTS assay to identify small molecule that activate the aryl hydrocarbon receptor (AhR) signaling pathway (AID 743085).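 For activation: HG2L7.5c1 human HepG2 liver cells with stably integrated DRE-driven firefly reporter; series mostly up to about 70 µM.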 Note: nearly all actives have a fitted effect of over 15% in size. Note: potency is the fitted concentration of half-maximal effect. Put shortly:
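Reporter assay in engineered HepG2 line HG2L7.5c1, whose plasmid carries twenty dioxin responsive elements upstream of firefly luciferase. Treatment lasted 24 h at 37C; ONE-Glo luminescence gauged induction.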

The target of assay [3] is Peroxisome proliferator-activated receptor gamma (Homo sapiens) (UniProt P37231). Nature of the assay: qHTS assay to identify small molecule agonists of the peroxisome proliferator-activated receptor gamma (PPARg) signaling pathway (AID 743094; active = well fitted activation curve with a large enough effect in the signal ratio in the repeat runs, not every such curve was filed as active; the % refers to the signal ratio). The gist of the method:
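Following 5 h plating at 37C, PPARg-bla HEK293H cells receive compound or DMSO for 17 h; fluorescence intensity is recorded after LiveBLAzer B/G loading for 1 h at room temperature.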

Assay [4] is described as follows: qHTS assay to identify small molecule antagonists of the peroxisome proliferator-activated receptor gamma (PPARg) signaling pathway - cell viability counter screen (AID 743194). Note: nearly all actives have a fitted effect of over 55% in size. Particulars: Potency: co-treated with 50 nM rosiglitazone. Put shortly: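 PPARg-UAS-bla HEK293H cells were plated, rested 5 h at 37 C, then treated with compounds plus rosiglitazone (50 nM final) for 17 h at 37 C; viability was then read by CellTiter-Glo luminescence after 30 min at room temperature.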

Assay [5] is described as follows: qHTS assay for small molecule agonists of the antioxidant response element (ARE) signaling pathway - cell viability counter screen (AID 743203; calls by dose curve; note: nearly all actives have a fitted effect of over 55% in size). The gist of the method: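 Compounds in DMSO were pinned onto ARE-bla HepG2 cells plated 5 hrs earlier at 2,000 cells/well. Sixteen hours later at 37C/5% CO2, CellTiter-Glo was added and luminescence measured after 30 min at room temperature.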

Assay [6] is described as follows: qHTS assay for small molecule activators of the heat shock response signaling pathway - cell viability counter screen (AID 743209). Note: nearly all actives have a fitted effect of over 50% in size. Put shortly: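 Counter screen for cytotoxicity in HeLa HSE-bla reporter cells. Treatment was 5 h at 37 C; viability was detected by luminescent ATP assay (CellTiter-Glo) in the same wells as the beta-lactamase read.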
Assay [7] can be described thus: qHTS assay for small molecule activators of the heat shock response signaling pathway (AID 743210; active = well fitted activation curve with a large enough effect in the signal ratio in the repeat runs, with a control signal flat, not every such curve was filed as active; the % refers to the signal ratio; note: series mostly up to about 63 µM). The gist of the method:
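HSE-bla HeLa cells (beta-lactamase reporter under heat shock response elements) were exposed to compounds for 5 h at 37 C, then loaded with LiveBLAzer B/G FRET substrate for 2.5 h at room temperature before fluorescence reading.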

Assay [8] can be described thus: qHTS assay to identify small molecule agonists of the peroxisome proliferator-activated receptor delta (PPARd) signaling pathway - cell viability counter screen (AID 743211). Note: nearly all actives have a fitted effect of over 55% in size. Note: potency is the fitted concentration of half-maximal effect. The gist of the method:
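Multiplexed format: after the 2 h room-temperature LiveBLAzer B/G FRET step, CellTiter-Glo was added to the same wells. Luminescence after 30 min gave cell viability; compound exposure was 17 h at 37C.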

Assay [9] concerns the target Peroxisome proliferator-activated receptor delta (Homo sapiens) (UniProt Q03181). Nature of the assay: qHTS assay to identify small molecule agonists of the peroxisome proliferator-activated receptor delta (PPARd) signaling pathway (AID 743212; calls by dose curve). The gist of the method:
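GeneBLAzer PPARd UAS-bla HEK293H cells (beta-lactamase reporter under UAS control), plated and rested 5 h at 37 C, then exposed to compounds in DMSO at 37 C; LiveBLAzer B/G FRET substrate added, 2 h room temperature, fluorescence read.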

Assay [10] is described as follows: qHTS assay to identify small molecule antagonists of the peroxisome proliferator-activated receptor delta (PPARd) signaling pathway - cell viability counter screen (AID 743213). Note: nearly all actives have a fitted effect of over 50% in size. The gist of the method:
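In this counter screen, HEK293H cells carrying a UAS-beta-lactamase reporter are co-treated with test compounds and 300 nM L165041 (final) for 17 h at 37 C; cell viability is quantified by CellTiter-Glo luminescence.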

Assay [11] concerns the target Peroxisome proliferator-activated receptor delta (Homo sapiens) (UniProt Q03181). Nature of the assay: qHTS assay to identify small molecule antagonists of the peroxisome proliferator-activated receptor delta (PPARd) signaling pathway (AID 743215; active = well fitted inhibition curve with a large enough effect in the signal ratio in the repeat runs, not every such curve was filed as active; the % refers to the signal ratio;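 note: cells stimulated with agonist L165041 at 300 nM final during compound exposure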; note: potency is the fitted concentration of half-maximal effect). The gist of the method:
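With L165041 present at 300 nM final, compounds were incubated 17 h at 37 C on PPARd UAS-bla HEK293H cells. A FRET-based beta-lactamase substrate was then applied for 2 h at room temperature and fluorescence intensity recorded.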

Assay [12] deals with Bile acid receptor (Homo sapiens) (UniProt Q96RI1). The experiment in a line: qHTS assay to identify small molecule antagonists of the farnesoid-X-receptor (FXR) signaling pathway (AID 743217; active = well fitted inhibition curve with a large enough effect in the signal ratio in the repeat runs, not every such curve was filed as active; the % refers to the signal ratio). Put shortly: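 In this cell-based antagonist screen, inhibition of CDCA-driven (50 uM final) UAS-beta-lactamase expression in HEK 293T cells was measured by FRET fluorescence following 16 h compound exposure at 37 °C.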

The nature of assay [13]: qHTS assay to identify small molecule agonists of the farnesoid-X-receptor (FXR) signaling pathway - cell viability counter screen (AID 743218). Note: nearly all actives have a fitted effect of over 45% in size. Put shortly: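 After 16 h at 37 C with test compounds, FXR-bla HEK 293T cells were given LiveBLAzer B/G substrate for 2 h at RT and then CellTiter-Glo; luminescence was taken after 30 min.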
The target of assay [14] is Bile acid receptor (Homo sapiens) (UniProt Q96RI1). The experiment in a line: qHTS assay to identify small molecule agonists of the farnesoid-X-receptor (FXR) signaling pathway (AID 743220; active = well fitted activation curve with a large enough effect in the signal ratio in the repeat runs, not every such curve was filed as active; the % refers to the signal ratio). Put shortly:
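Beta-lactamase reporter under UAS control in GeneBLAzer FXR HEK 293T cells (5000/well) measured with LiveBLAzer FRET substrate after 2 h at room temperature. Compound exposure lasted 16 h at 37C.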

Assay [15] in a line: qHTS assay to identify small molecule antagonists of the farnesoid-X-receptor (FXR) signaling pathway - cell viability counter screen (AID 743221; active = well fitted cell-killing curve with a large enough effect in the repeat runs, not every such curve was filed as active; note: nearly all actives have a fitted effect of over 50% in size). Put shortly: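 CellTiter-Glo, 30 min RT, luminescence; same wells as the LiveBLAzer FRET read. Cells: FXR-UAS-bla HEK 293T. Treatment: compound with chenodeoxycholic acid 50 uM final, 16 h at 37 C.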
Assay [16] has as its target Vitamin D3 receptor (Homo sapiens) (UniProt P11473). Nature of the assay: qHTS assay to identify small molecule agonists of the vitamin D receptor (VDR) signaling pathway (AID 743222; calls by dose curve). The gist of the method:
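VDR-bla cells were seeded, left 4 h, treated with compounds in DMSO for 16 h, incubated 2 h at RT with B/G FRET substrate, and read for fluorescence.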

Assay [17] has the same target. Nature of the assay: qHTS assay to identify small molecule antagonists of the vitamin D receptor (VDR) signaling pathway (AID 743223; active = well fitted inhibition curve with a large enough effect in the signal ratio in the repeat runs, not every such curve was filed as active; the % refers to the signal ratio). The gist of the method:
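After VDR-bla cells are plated and left 4 h at 37C, DMSO-dissolved compounds and 3 nM (final) calcitriol agonist are added. Incubation continues 16 h at 37C; FRET beta-lactamase substrate then develops 2 h at room temperature.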

The nature of assay [18]: qHTS assay for small molecule agonists of the antioxidant response element (ARE) signaling pathway (AID 743202; active = well fitted activation curve with a large enough effect in the signal ratio in the repeat runs, not every such curve was filed as active; the % refers to the signal ratio). Put shortly: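 Read-out: LiveBLAzer B/G FRET substrate fluorescence after 2 h at room temperature, following 16 h compound treatment at 37 C of HepG2 cells carrying an ARE-driven beta-lactamase reporter.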
Assay [19] addresses Peroxisome proliferator-activated receptor gamma (Homo sapiens) (UniProt P37231). The experiment in a line: qHTS assay to identify small molecule antagonists of the peroxisome proliferator-activated receptor gamma (PPARg) signaling pathway (AID 743191; calls by dose curve; note: nearly all actives have a fitted effect of over 30% in size; note: potency is the fitted concentration of half-maximal effect). The gist of the method: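 GeneBLAzer PPARg UAS-bla HEK293H cells carrying a UAS-driven beta-lactamase reporter were plated at 3000 cells/well, preincubated 5 h at 37C, then given compound for 17 h at 37C; LiveBLAzer B/G FRET substrate was read after 1 h at room temperature.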

Assay [20] is described as follows: qHTS assay to identify small molecule that activate the aryl hydrocarbon receptor (AhR) signaling pathway - cell viability counter screen (AID 743086).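 Note: HepG2 liver cells carrying the AhR DRE luciferase reporter; series mostly up to about 70 µM; nearly all actives have a fitted effect of over 45% in size.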 The gist of the method: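 HepG2-AhR-luc (HG2L7.5c1) cells, 4000/well, were preincubated 5 h at 37C, exposed to compound in qHTS format for 24 hr at 37C, then given CellTiter-Fluor for 30 min; viability was read as fluorescence in the reporter wells.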

Sequence of Vitamin D3 receptor (Homo sapiens) (P11473 whole entry, looked up): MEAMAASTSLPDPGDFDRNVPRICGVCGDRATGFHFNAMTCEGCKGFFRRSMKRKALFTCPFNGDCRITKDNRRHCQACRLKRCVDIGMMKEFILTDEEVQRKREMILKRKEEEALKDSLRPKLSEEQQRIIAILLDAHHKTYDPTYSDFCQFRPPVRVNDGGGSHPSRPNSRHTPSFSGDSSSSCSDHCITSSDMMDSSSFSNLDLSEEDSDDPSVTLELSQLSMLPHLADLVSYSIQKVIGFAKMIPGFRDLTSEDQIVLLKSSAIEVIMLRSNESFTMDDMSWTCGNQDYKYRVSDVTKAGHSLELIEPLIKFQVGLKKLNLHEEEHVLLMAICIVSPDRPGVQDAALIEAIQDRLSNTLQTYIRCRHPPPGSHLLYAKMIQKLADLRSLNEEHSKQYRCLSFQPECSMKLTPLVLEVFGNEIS
Sequence of Peroxisome proliferator-activated receptor delta (Homo sapiens) (Q03181 whole entry, looked up): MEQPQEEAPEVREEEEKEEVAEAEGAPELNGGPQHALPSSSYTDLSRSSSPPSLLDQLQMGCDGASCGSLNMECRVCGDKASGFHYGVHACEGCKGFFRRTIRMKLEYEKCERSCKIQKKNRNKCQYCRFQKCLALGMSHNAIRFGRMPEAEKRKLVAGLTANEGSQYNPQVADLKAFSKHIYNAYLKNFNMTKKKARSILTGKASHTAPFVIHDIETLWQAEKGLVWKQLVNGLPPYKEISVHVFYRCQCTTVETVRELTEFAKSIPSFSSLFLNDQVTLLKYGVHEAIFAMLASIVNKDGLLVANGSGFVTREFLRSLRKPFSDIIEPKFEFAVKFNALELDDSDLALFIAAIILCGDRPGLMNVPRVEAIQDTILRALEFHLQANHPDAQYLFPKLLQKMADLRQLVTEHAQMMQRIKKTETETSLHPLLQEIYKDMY
Sequence of Aryl hydrocarbon receptor (Homo sapiens) (P35869 whole entry, looked up): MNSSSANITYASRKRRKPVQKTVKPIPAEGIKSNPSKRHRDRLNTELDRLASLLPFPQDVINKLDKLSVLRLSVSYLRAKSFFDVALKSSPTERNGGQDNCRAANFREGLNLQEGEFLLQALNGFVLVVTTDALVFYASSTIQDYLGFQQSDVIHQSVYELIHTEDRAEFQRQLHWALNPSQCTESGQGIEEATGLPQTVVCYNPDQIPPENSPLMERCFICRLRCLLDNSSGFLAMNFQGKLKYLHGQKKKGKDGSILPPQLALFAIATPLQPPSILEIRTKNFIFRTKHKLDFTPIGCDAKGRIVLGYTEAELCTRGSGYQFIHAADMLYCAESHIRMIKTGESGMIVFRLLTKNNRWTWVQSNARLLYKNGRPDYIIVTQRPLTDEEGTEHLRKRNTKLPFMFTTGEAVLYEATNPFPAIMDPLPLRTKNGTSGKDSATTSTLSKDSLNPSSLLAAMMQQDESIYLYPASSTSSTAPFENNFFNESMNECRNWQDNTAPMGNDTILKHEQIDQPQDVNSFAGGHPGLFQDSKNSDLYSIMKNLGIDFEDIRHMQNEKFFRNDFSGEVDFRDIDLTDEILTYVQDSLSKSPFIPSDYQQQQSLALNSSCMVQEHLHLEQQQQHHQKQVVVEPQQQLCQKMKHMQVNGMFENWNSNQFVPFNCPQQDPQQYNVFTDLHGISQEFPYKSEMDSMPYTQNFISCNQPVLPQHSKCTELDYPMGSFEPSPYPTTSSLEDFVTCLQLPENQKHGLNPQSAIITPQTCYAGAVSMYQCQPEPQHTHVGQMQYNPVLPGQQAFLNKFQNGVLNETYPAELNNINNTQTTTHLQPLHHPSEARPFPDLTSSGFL
Sequence of Bile acid receptor (Homo sapiens) (Q96RI1 whole entry, looked up): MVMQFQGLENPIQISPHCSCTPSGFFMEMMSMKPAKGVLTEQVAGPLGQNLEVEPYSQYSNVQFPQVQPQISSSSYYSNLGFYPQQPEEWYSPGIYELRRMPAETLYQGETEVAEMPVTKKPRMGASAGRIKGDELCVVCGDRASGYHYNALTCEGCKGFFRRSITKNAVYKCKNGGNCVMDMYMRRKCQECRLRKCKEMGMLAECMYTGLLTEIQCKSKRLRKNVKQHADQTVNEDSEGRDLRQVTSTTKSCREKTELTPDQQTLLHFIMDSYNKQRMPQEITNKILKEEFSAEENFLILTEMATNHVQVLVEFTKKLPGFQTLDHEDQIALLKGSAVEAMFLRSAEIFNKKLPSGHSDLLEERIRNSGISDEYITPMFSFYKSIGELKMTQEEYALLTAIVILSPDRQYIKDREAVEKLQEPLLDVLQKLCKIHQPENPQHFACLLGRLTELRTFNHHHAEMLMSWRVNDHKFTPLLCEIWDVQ
Sequence of Peroxisome proliferator-activated receptor gamma (Homo sapiens) (P37231 whole entry, looked up): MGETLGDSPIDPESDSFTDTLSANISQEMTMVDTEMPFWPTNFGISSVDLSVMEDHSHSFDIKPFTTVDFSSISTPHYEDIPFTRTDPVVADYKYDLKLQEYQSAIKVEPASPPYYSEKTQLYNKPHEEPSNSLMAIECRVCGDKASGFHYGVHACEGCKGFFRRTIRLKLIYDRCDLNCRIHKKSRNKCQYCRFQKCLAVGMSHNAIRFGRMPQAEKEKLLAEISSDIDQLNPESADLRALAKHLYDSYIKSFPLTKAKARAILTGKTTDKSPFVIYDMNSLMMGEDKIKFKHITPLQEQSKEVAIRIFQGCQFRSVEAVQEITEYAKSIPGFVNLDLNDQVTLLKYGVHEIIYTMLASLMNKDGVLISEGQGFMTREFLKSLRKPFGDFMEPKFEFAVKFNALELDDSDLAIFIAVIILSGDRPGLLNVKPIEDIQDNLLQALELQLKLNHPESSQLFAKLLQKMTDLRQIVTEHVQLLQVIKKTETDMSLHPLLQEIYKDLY

As to `CCOP(=S)(OCC)Oc1nc(Cl)c(Cl)cc1Cl`, the Potency result in [1], in assay [3], in assay [4], in assay [5], in assay [6] and in assay [8] was “inactive” each time. Moreover, the Potency entry in assay [10], in assay [11], in assay [12], in assay [13] and in [15] was “inactive” in each case. Moreover, the Potency in assay [2] is 27.4 µM (active) and 10.9 µM (active). The result in assay [7], in [9], in assay [14], in assay [16] and in [17] was inactive.
As to `BrCCCCBr`, the Potency result in assay [1], in assay [2], in assay [3], in assay [5], in assay [6] and in assay [13] was “inactive” throughout. In [15], the Potency entry was “inactive”. Also, in [7], the call was inactive.
Turning to `CCOC(=O)C(Cl)C(C)=O` (stereo unspecified), the Potency result in assay [1], in [2], in [3], in assay [4], in assay [18] and in [5] was “inactive” in each case. Also, the Potency entry in assay [6], in assay [8], in [10], in [13] and in [15] was “inactive” each time. For the same compound, the outcome in [7], in assay [16] and in [17] was inactive.
For `C[C@H]1CNCCc2ccc(Cl)cc21`, the Potency entry in [1], in assay [2], in [3], in [4], in assay [5] and in assay [6] was “inactive” throughout. Besides, the Potency entry in assay [11], in assay [12], in assay [13] and in assay [15] was “inactive” each time. Further, the compound was called inactive in assay [7], in [9], in assay [14] and in [17].
Take `CC(O)(CS(=O)(=O)c1ccc(F)cc1)C(=O)Nc1ccc(C#N)c(C(F)(F)F)c1` (stereo unspecified): the Potency entry in assay [1], in assay [2], in [3], in assay [19], in assay [4] and in [6] was “inactive” throughout. Further, the Potency result in assay [8], in assay [11], in assay [13] and in [15] was “inactive” throughout. Further, the outcome in assay [7], in [9], in assay [16] and in assay [17] was inactive.
As to `C=CC[C@]1(O)CC[C@H]2[C@@H]3CCC4=CC(=O)CCC4=C3C=C[C@@]21C`, the Potency result in [1], in [20], in assay [5], in assay [6], in assay [8] and in assay [10] was “inactive” throughout. Besides, the Potency result in [13] and in [15] was “inactive” in each case. The Potency in [2] was 5.96 µM (active). Also, the result in assay [7] was inactive.
Turning to `CC(c1ccc(O)cc1)(c1ccc(O)cc1)c1ccc(O)cc1`, the Potency result in assay [1], in assay [2], in assay [3], in assay [6], in assay [10] and in [15] was “inactive” in each case. Moreover, the Potency in assay [19] was 21.9 µM (active); in assay [11], 4.9 µM (active). Besides, in [16], the compound was classed as inactive.
Consider `CCCCC(O)(Cn1cncn1)c1ccc(Cl)cc1Cl` (stereo unspecified), for which the results for the Potency in [1] and in assay [8] were 68.5 µM (active) and 54.9 µM (active), respectively. Further, the Potency entry in assay [2], in assay [3], in assay [6] and in assay [13] was “inactive” throughout. Further, the result in assay [14] was inactive.
On to `c1ccc(C2CC2)c(OCC2=NCCN2)c1`, for which the Potency result in assay [1], in assay [2], in assay [3], in [19], in [18] and in assay [5] was “inactive” each time. For the same compound, the Potency entry in [6], in assay [8], in [10], in [11], in [13] and in [15] was “inactive” each time. Besides, the result in assay [7], in [9] and in assay [16] was inactive.
With `c1ccoc1`, the Potency entry in [1], in assay [2], in assay [3], in assay [4], in assay [18] and in assay [5] was “inactive” each time. The Potency result in assay [6], in assay [8], in assay [10], in [11], in assay [12] and in assay [13] was “inactive” each time. Further, the Potency result in [15] was “inactive”. In addition, the call in assay [7], in [9], in [14], in assay [16] and in assay [17] was inactive.
